Screening results from PubChem.
Shown are actives, neighbours in structure and some others; about 32% of the full set was active somewhere.
CYP2C19 activ: activators of human cytochrome P450 2C19; activation factor at 5 µM; recombinant CYP2C19, luciferin-H EGE luminescence; hits give high values; 0 = fully inhibited enzyme, 1 = untreated enzyme; P33261; 96,000 tested, under 10 active;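 active means activation factor of at least 2 at 5 µM in the primary screen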;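 further: 0 = wells with 2.5 mM tranylcypromine and 1 = vehicle-only wells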
PostGolgi yeast: growth inhibition of a yeast mutant, post-Golgi transport screen; AID 739; inhibition, % at 10 µM; post-Golgi transport phenotypic cell assay; 98,000 compounds, 0.9% hits;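 further: yeast cells grown in 1536-well plates; yeast grown about 18 h at 30C before absorbance read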
CYP2C19 inh: inhibitors of human CYP2C19. P33261. CYP2C19 Supersomes, luciferin-H EGE luminescence, 30 min. inhibition, % at 5 µM. 96,000 compounds, 21% hits;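 active means CYP2C19 inhibition above a set limit at 5 µM in the primary screen, cut at about 50% in these data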;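 further: plate controls were negative control wells for no effect and 2.5 mM tranylcypromine positive control for full effect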
PostGolgi ctrl: inhibits growth of the yeast control strain; efflux-deficient yeast background strain, growth absorbance A615, 16 h; inhibition, % at 10 µM; 98,000 compounds, 5% hits
CYP2C9 inhib: inhibitors of human CYP2C9; P11712; inhibition, % at 5 µM; 96,000 compounds, 20% hits; CYP2C9 Supersomes, luciferin-H conversion, luminescence;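 active means blocking of liver enzyme CYP2C9 beyond about 50% at 5 µM, limit read from the data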
Target sequence (P11712 whole entry, looked up): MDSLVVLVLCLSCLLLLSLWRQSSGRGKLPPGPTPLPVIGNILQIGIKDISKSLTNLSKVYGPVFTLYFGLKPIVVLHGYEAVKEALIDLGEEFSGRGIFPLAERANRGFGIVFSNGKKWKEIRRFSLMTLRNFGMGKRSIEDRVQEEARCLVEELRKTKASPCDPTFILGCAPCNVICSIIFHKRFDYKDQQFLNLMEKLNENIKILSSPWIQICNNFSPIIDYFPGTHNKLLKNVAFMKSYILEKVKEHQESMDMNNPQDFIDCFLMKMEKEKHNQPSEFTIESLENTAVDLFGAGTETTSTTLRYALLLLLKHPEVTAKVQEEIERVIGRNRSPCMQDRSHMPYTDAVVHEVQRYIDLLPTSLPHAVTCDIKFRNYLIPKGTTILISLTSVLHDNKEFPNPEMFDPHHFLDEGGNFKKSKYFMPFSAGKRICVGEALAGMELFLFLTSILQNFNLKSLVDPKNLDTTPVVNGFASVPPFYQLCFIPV
CYP2C9 act: increases human cytochrome P450 2C9 activity; activation factor at 5 µM; AID 1024; recombinant CYP2C9, luciferin-H conversion, luminescence; hits give high values; factor 1 = untreated enzyme, 0 = blocked; 96,000 compounds, 1.4% hits; P11712;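 active means activation factor of 2 or more for CYP2C9 at a 5 µM dose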;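 further: 0 = sulfaphenazole-blocked wells and 1 = vehicle-only wells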
* hit, by the source's call; . = not tested or not shown. Unless noted, no stated cut-off is given here; in the data, active means inhibition above about 30%; inactive means the rest.

SMILES	CYP2C19 activ	PostGolgi yeast	CYP2C19 inh	PostGolgi ctrl	CYP2C9 inhib	CYP2C9 act
O=C(CSc1nc(-c2ccco2)cc(C(F)(F)F)n1)NCCc1ccccc1	0.8	-4	16	10	30	0.7
COc1ccccc1-c1c(C)nn2c(N3CCC4(CC3)OCCO4)cc(C)nc12	0.9	4	12	98*	6	0.9
CC(C)OC(=O)CSc1nc2cccnc2n1-c1ccc(F)cc1	0.6	-4	39	6	23	0.8
N#C/C(=C\c1ccc(Cl)cc1Cl)c1n[nH]c(Cn2cncn2)n1	0.4	2	61*	11	78*	0.2
Cc1ccc(CCN2CC(C(=O)NCCCOC(C)C)CC2=O)cc1 (configuration not stated)	1.1	18	-6	5	2	1
N=c1nc(N)nc2n1NC(c1ccc(F)cc1)=CS2	0.9	99*	13	-10	17	0.8
COc1ccccc1NC(=O)C1C2C=CC3(CN(Cc4cccnc4)C(=O)C13)O2 (configuration not stated)	0.9	8	14	6	20	0.8
CCOC(=O)c1nc(N2CCN(C(=O)OCC)CC2)c2c3c(sc2n1)CCCC3	0.4	7	62*	37*	60*	0.4
CCOc1ccccc1C(=O)Nc1ccc(S(=O)(=O)N2CCOCC2)cc1	0.5	-3	54*	10	-230	3.3*
CC(=O)NS(=O)(=O)c1ccc(NC(=O)C(Sc2ccccc2)c2ccccc2)cc1 (configuration not stated)	0.9	-11	12	6	35	0.7
O=C(Cn1sc2ccccc2c1=O)NC12CC3CC(CC(C3)C1)C2	0.6	2	39	14	90*	0.1
Cc1nc2c(sc3nc4c(cc32)COC(C)(C)C4)c(=O)o1	0.8	1	16	6	72*	0.3
Cc1cc(C)n(C(=O)c2cc3c(s2)CCCC3)n1	1	-1	1	2	1	1
COc1ccccc1N1CCN(S(=O)(=O)c2ccc3c4c(cccc24)C(=O)N3C)CC1	0.4	7	64*	6	72*	0.3
CCOC(=O)N1CCC(NC(=O)c2cc3sccc3n2CC)CC1	1	5	3	16	-15	1.1
CCN1CCN(c2ncc3c(n2)CC(c2ccc(OC)c(OC)c2)CC3=O)CC1 (configuration not stated)	1	-2	-1	10	31	0.7
COc1ccc(C)cc1NC(=O)CN1CCN(CC(=O)Nc2ccccc2F)CC1	0.4	-4	61*	11	12	0.9
CCCCC(=O)Nc1ccnc(-c2cccnc2)n1	0	19	98*	6	76*	0.2
COc1ccc(C(=O)Nc2cc(C(=O)NCCc3ccccc3)ccc2Cl)cc1	0.4	-2	57*	25	83*	0.2
Cc1cc(S(=O)(=O)N2CCC(NC(=O)C34CC5CC(CC(C5)C3)C4)CC2)ccc1-n1cnnn1	0.8	2	17	27	4	1
CC(C)CSc1ncc(-c2cccc(C(F)(F)F)c2)cn1	1	17	2	7	-66	1.7
COc1ccc(S(=O)(=O)n2nc(OC(=O)c3ccccc3)cc2N)cc1	1.1	-4	-13	15	-2	1
O=C1c2ccccc2C(Nc2ccc(Cl)cn2)N1c1ccccn1 (configuration not stated)	.	4	.	16	.	.
O=CN1CCN(C(C(=O)NC2CCCC2)c2ccc(Cl)cc2)CC1 (configuration not stated)	0.8	-4	25	25	-4	1
CCOC(=O)N1CCN(C(=O)CSCC(=O)Nc2nc(-c3ccc(OC)cc3)cs2)CC1	0.2	-12	84*	30*	83*	0.2
CCOc1cc(C(c2c(C)[nH][nH]c2=O)c2c(C)[nH][nH]c2=O)ccc1OC(=O)c1cccc([N+](=O)[O-])c1	0.6	1	41	2	54*	0.5
CC(C)C(=O)Nc1ccc(Cc2ccc(NC(=O)C(C)C)c(O)c2)cc1O	0.4	-2	64*	17	93*	0.1
Cc1sc2ncn(-n3c(C)ccc3C)c(=O)c2c1C	0.5	-7	47	4	18	0.8
